# Test results: PubChem BioAssay (EPA / NIEHS)
# Records with an inconclusive call do not appear. Activity calls are given as the source filed them. Rule for the calls, unless noted: active = hit-call score of the fitted dose curve at least 0.9, where 1 is the maximum; inconclusive = response in the unintended direction; inactive = score below 0.9.
# How the values were obtained:
# [1] = Tanguay_ZF_120hpf_YSE_legacy: (Legacy) Oregon State University Tanguay Lab 120 Hour Post-fertilization zebrafish Assay for Yolk Sac Edema (AID 2283634);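 for AC50: actives raise the incidence of yolk sac edema above the DMSO baseline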
# How it was run: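 Tropical 5D wild-type embryos, dechorionated with pronase at 4 hpf, were exposed singly from 6 hpf to 120 hpf under static, sealed, dark conditions at 28C with 0.64% DMSO final. Yolk sac edema was scored present/absent by brightfield microscopy.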
# [2] = Tanguay_ZF_120hpf_JAW_legacy: (Legacy) Oregon State University Tanguay Lab 120 Hour Post-fertilization zebrafish Assay for Jaw Malformation (AID 2283638);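 for AC50: active means more embryos with jaw malformation than DMSO controls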
# How it was run: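 Tropical 5D wild-type embryos, dechorionated with pronase at 4 hpf, were placed singly per well at 6 hpf and statically exposed at 28C until 120 hpf (0.64% DMSO final). Jaw malformation scored as present/absent by brightfield microscopy at 120 hpf, analyzed relative to DMSO.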
# [3] = Tanguay_ZF_120hpf_OTIC_legacy: (Legacy) Oregon State University Tanguay Lab 120 Hour Post-fertilization zebrafish Assay for Otic Vesicle Malformation (AID 2283639)
# How it was run: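 Tropical 5D wild-type zebrafish embryos were exposed statically in sealed, foil-covered plates at 28C until 120 hpf, with 0.64% (vol/vol) DMSO final. Otic vesicle malformation was scored present/absent by brightfield microscopy, with DMSO as baseline.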
# [4] = Tanguay_ZF_120hpf_PE_legacy: (Legacy) Oregon State University Tanguay Lab 120 Hour Post-fertilization zebrafish Assay for Pericardial Edema (AID 2283640);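 for AC50: potency for increased incidence of pericardial edema versus DMSO baseline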
# How it was run: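 Tropical 5D wild-type zebrafish embryos were exposed statically to 120 hpf at 28C, sealed and foil-covered, in 0.64% DMSO final. Pericardial edema was scored present/absent by brightfield microscopy; dead embryos were not scored.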
# [5] = Tanguay_ZF_120hpf_BRAI_legacy: (Legacy) Oregon State University Tanguay Lab 120 Hour Post-fertilization zebrafish Assay for Brain Malformation (AID 2283641)
# How it was run: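 Tropical 5D wild-type zebrafish embryos were exposed statically in sealed, foil-covered plates at 28C until 120 hpf, with 0.64% (vol/vol) final DMSO. Brain malformation was scored present/absent by brightfield microscopy, relative to DMSO baseline.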
# [6] = Tanguay_ZF_120hpf_SOMI_legacy: (Legacy) Oregon State University Tanguay Lab 120 Hour Post-fertilization zebrafish Assay for Somite Malformation (AID 2283647)
# How it was run: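 Tropical 5D wild-type zebrafish embryos, dechorionated with pronase at 4 hpf, were placed singly at 6 hpf and statically exposed until 120 hpf at 28C in 0.64% DMSO. Somite malformation was scored present/absent by brightfield microscopy versus DMSO.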
# [7] = Tanguay_ZF_120hpf_CFIN_legacy: (Legacy) Oregon State University Tanguay Lab 120 Hour Post-fertilization zebrafish Assay for Caudal Fin Malformation (AID 2283649)
# How it was run: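 Tropical 5D wild-type embryos, dechorionated with pronase at 4 hpf, were placed singly in wells at 6 hpf and statically exposed to compound at 28C until 120 hpf (0.64% DMSO). Caudal fin malformation was scored present/absent by brightfield microscopy.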
# [8] = Tanguay_ZF_120hpf_SWIM_legacy: (Legacy) Oregon State University Tanguay Lab 120 Hour Post-fertilization zebrafish Assay for Swim Bladder Malformation (AID 2283654);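 note: swim bladder malformation in each larva scored yes or no under brightfield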
# How it was run: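 Dechorionated wild-type Tropical 5D zebrafish embryos, one per well from 6 hpf, were statically exposed at 28C until 120 hpf in 0.64% DMSO. Swim bladder malformation scored as present/absent by brightfield microscopy; not scored in dead larvae.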
# [9] = Tanguay_ZF_120hpf_TRUN_legacy: (Legacy) Oregon State University Tanguay Lab 120 Hour Post-fertilization zebrafish Assay for Truncated Body (AID 2283655)
# How it was run: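 Tropical 5D wild-type embryos, dechorionated with pronase at 4 hpf, were placed singly in wells at 6 hpf and statically exposed at 28C until 120 hpf, final DMSO 0.64%. Truncated body was scored present/absent by brightfield microscopy.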
# [10] = Tanguay_ZF_120hpf_NC_legacy: (Legacy) Oregon State University Tanguay Lab 120 Hour Post-fertilization zebrafish Assay for Notochord and Tail Malformation (AID 2283656)
# How it was run: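 Dechorionated 5D zebrafish, 1/well from 6 hpf; static exposure to 120 hpf, 28C, sealed, dark; final DMSO 0.64% v/v. NC scored binary (present/absent); dead embryos not scored. Fit vs DMSO baseline, gain direction.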
# [11] = Tanguay_ZF_120hpf_AXIS_legacy: (Legacy) Oregon State University Tanguay Lab 120 Hour Post-fertilization zebrafish Assay for Body Axis Malformation (AID 2283635);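 for AC50: potency for an increased fraction of larvae scored with body axis malformation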
# How it was run: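 Tropical 5D wild-type zebrafish embryos, dechorionated with pronase at 4 hpf, were placed singly in wells at 6 hpf and exposed statically to test chemical (0.64% DMSO final) at 28C until 120 hpf, then scored by brightfield for body axis defects.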
# [12] = Tanguay_ZF_120hpf_EYE_legacy: (Legacy) Oregon State University Tanguay Lab 120 Hour Post-fertilization zebrafish Assay for Eye Malformation (AID 2283636);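 note: binary presence or absence of eye malformation scored by brightfield in 120 hpf larvae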
# How it was run: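 Dechorionated Tropical 5D zebrafish embryos, one per well from 6 hpf, static exposure to 120 hpf at 28C, 0.64% DMSO. Eye malformation scored present/absent by brightfield; dead embryos not scored.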
# [13] = Tanguay_ZF_120hpf_PFIN_legacy: (Legacy) Oregon State University Tanguay Lab 120 Hour Post-fertilization zebrafish Assay for Pectoral Fin Malformation (AID 2283648);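 note: each larva judged yes or no for fin defect by brightfield with dead larvae skipped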
# How it was run: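 Dechorionated Tropical 5D wild-type zebrafish embryos, one per well, statically exposed from 6 to 120 hpf at 28C with 0.64% DMSO final. Pectoral fin malformation scored present/absent by brightfield at 120 hpf; not scored in dead embryos.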
# [14] = Tanguay_ZF_120hpf_PIG_legacy: (Legacy) Oregon State University Tanguay Lab 120 Hour Post-fertilization zebrafish Assay for Pigmentation Malformation (AID 2283650)
# How it was run: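 Dechorionated Tropical 5D wild-type embryos, one per well from 6 hpf, statically exposed at 28C in the dark until 120 hpf, 0.64% DMSO final. Pigmentation scored present/absent by brightfield microscopy; dead embryos not scored; fitted versus DMSO.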
# [15] = Tanguay_ZF_120hpf_CIRC_legacy: (Legacy) Oregon State University Tanguay Lab 120 Hour Post-fertilization zebrafish Assay for Circulatory Malformation (AID 2283651)
# How it was run: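 Tropical 5D wild-type embryos, dechorionated with pronase at 4 hpf, were placed singly in wells at 6 hpf and exposed statically at 28C to 120 hpf (0.64% DMSO final). Circulatory malformation was scored present/absent by brightfield microscopy.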
# [16] = Tanguay_ZF_120hpf_SNOU_legacy: (Legacy) Oregon State University Tanguay Lab 120 Hour Post-fertilization zebrafish Assay for Snout Malformation (AID 2283637)
# How it was run: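 Dechorionated tropical 5D wild-type zebrafish embryos exposed statically from 6 to 120 hpf at 28C, one per well, in 0.64% DMSO. Snout malformation scored as present/absent by brightfield at 120 hpf; dead embryos not scored.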
# [17] = read-out: solute carrier (SLC22A6), SLC22A6 (gene 9356); experiment: LTEA_HepaRG_SLC22A6: Life Technologies and Expression Analysis (LTEA) Assay for solute carrier (SLC22A6) using HepaRG (AID 2283653; active = hit-call score of the fitted dose curve at least 0.9, where 1 is the maximum; inactive = score below 0.9); settings: mRNA level, 48 h; actives raise or lower the signal
# How it was run: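 Differentiated human HepaRG cells were exposed for 48 h in serum-free induction medium to eight concentrations (top 100 uM, half-log steps, 0.5% DMSO), in duplicate. SLC22A6 mRNA was quantified by qRT-PCR, normalised to ACTB, GAPDH and POLR2A, and fitted bidirectionally against DMSO.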
# [18] = read-out: solute carrier (SLC10A1), SLC10A1 (gene 6554); experiment: LTEA_HepaRG_SLC10A1: Life Technologies and Expression Analysis (LTEA) Assay for solute carrier (SLC10A1) using HepaRG (AID 2283657; active = hit-call score of the fitted dose curve at least 0.9, where 1 is the maximum; inactive = score below 0.9); settings: mRNA level, 48 h; actives raise or lower the signal
# How it was run: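 HepaRG cells (single lot) exposed 48 h in serum-free induction medium, 8-point half-log series from 100 uM top in 0.5% DMSO, duplicate. SLC10A1 mRNA by qRT-PCR normalised to ACTB, GAPDH, POLR2A; bidirectional fit versus DMSO.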
# [19] = read-out: matrix metalloproteinase-1 (MMP1), MMP1 (gene 4312); experiment: LTEA_HepaRG_MMP1: Life Technologies and Expression Analysis (LTEA) Assay for matrix metalloproteinase-1 (MMP1) using HepaRG (AID 2283658; active = hit-call score of the fitted dose curve at least 0.9, where 1 is the maximum; inactive = score below 0.9); settings: mRNA level, 48 h; actives raise or lower the signal
# How it was run: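 Differentiated HepaRG cells, plated 48 h then switched to serum-free induction medium, were exposed in duplicate for 48 h to eight half-log concentrations up to 100 uM in 0.5% DMSO; MMP1 mRNA measured by qRT-PCR, normalized to ACTB, GAPDH, POLR2A.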
smiles,measurement,setting,value
C[N+](C)(C)CC1CO1 (stereo not given),outcome,[1],inactive
same,outcome,[2],inactive
same,outcome,[3],inactive
same,outcome,[4],inactive
same,outcome,[5],inactive
same,outcome,[6],inactive
same,outcome,[7],inactive
same,outcome,[8],inactive
same,outcome,[9],inactive
same,outcome,[10],inactive
CCCCCCCCn1sccc1=O,outcome,[11],inactive
same,outcome,[12],inactive
same,outcome,[2],inactive
same,outcome,[3],inactive
same,outcome,[4],inactive
same,outcome,[5],inactive
same,outcome,[13],inactive
same,outcome,[7],inactive
same,outcome,[14],inactive
same,outcome,[15],inactive
same,outcome,[8],inactive
same,outcome,[9],inactive
same,outcome,[10],inactive
ClC1=C(Cl)[C@]2(Cl)[C@H]3[C@H]([C@@H]4C=C[C@H]3C4)[C@@]1(Cl)C2(Cl)Cl,outcome,[1],inactive
same,outcome,[11],inactive
same,outcome,[16],inactive
same,outcome,[2],inactive
same,outcome,[3],inactive
same,outcome,[4],inactive
same,outcome,[6],inactive
same,outcome,[13],inactive
same,outcome,[7],inactive
same,outcome,[15],inactive
same,outcome,[8],inactive
same,outcome,[9],inactive
same,outcome,[10],inactive
O=Cc1ccco1,outcome,[1],inactive
same,outcome,[11],inactive
same,outcome,[12],inactive
same,outcome,[16],inactive
same,outcome,[2],inactive
same,outcome,[4],inactive
same,outcome,[6],inactive
same,outcome,[13],inactive
same,outcome,[7],inactive
same,outcome,[15],inactive
same,outcome,[9],inactive
same,outcome,[10],inactive
Cc1ccc(N)c(N)c1,outcome,[1],inactive
same,outcome,[11],inactive
same,outcome,[12],inactive
same,outcome,[16],inactive
same,outcome,[3],inactive
same,outcome,[4],inactive
same,outcome,[5],inactive
same,outcome,[6],inactive
same,outcome,[13],inactive
same,outcome,[7],inactive
same,outcome,[14],inactive
same,outcome,[15],inactive
same,outcome,[8],inactive
same,outcome,[9],inactive
same,outcome,[10],inactive
CCCCCCCCOC(=O)c1ccc(C(=O)OCCCCCCCC)c(C(=O)OCCCCCCCC)c1,outcome,[1],inactive
same,outcome,[11],inactive
same,outcome,[16],inactive
same,outcome,[3],inactive
same,outcome,[4],inactive
same,outcome,[6],inactive
same,outcome,[13],inactive
same,outcome,[7],inactive
same,outcome,[15],inactive
same,outcome,[8],inactive
same,outcome,[9],inactive
same,outcome,[10],inactive
O=[N+]([O-])c1ccc(Oc2ccc(Cl)cc2Cl)cc1,outcome,[1],inactive
same,outcome,[11],inactive
same,outcome,[12],inactive
same,outcome,[3],inactive
same,outcome,[4],inactive
same,outcome,[6],inactive
same,outcome,[13],inactive
same,outcome,[7],inactive
same,outcome,[8],inactive
same,outcome,[9],inactive
CCN(CC)CCO,outcome,[1],inactive
same,outcome,[11],inactive
same,outcome,[12],inactive
same,outcome,[3],inactive
same,outcome,[4],inactive
same,outcome,[6],inactive
same,outcome,[13],inactive
same,outcome,[7],inactive
same,outcome,[15],inactive
same,outcome,[17],inactive
same,outcome,[8],inactive
same,outcome,[9],inactive
same,outcome,[10],inactive
same,outcome,[18],inactive
same,outcome,[19],inactive
Oc1ccccc1Cl,outcome,[12],inactive
same,outcome,[3],inactive
same,outcome,[5],inactive
same,outcome,[7],inactive
same,outcome,[15],inactive
same,outcome,[8],inactive
same,outcome,[9],inactive
ClCCOCCCl,outcome,[11],inactive
same,outcome,[16],inactive
same,outcome,[2],inactive
same,outcome,[4],inactive
same,outcome,[5],inactive
same,outcome,[6],inactive
same,outcome,[13],inactive
same,outcome,[7],inactive
same,outcome,[14],inactive
same,outcome,[15],inactive
same,outcome,[8],inactive
same,outcome,[9],inactive
same,outcome,[10],inactive
Clc1ccc(C(c2ccc(Cl)cc2)C(Cl)(Cl)Cl)cc1,outcome,[1],inactive
same,outcome,[11],inactive
same,outcome,[16],inactive
same,outcome,[2],inactive
same,outcome,[3],inactive
same,outcome,[4],inactive
same,outcome,[6],inactive
same,outcome,[13],inactive
same,outcome,[7],inactive
same,outcome,[15],inactive
same,outcome,[8],inactive
same,outcome,[9],inactive
same,outcome,[10],inactive
O=C(Nc1ccccc1)c1ccccc1I,AC50,[1],51.3 µM (active)
same,AC50,[12],10.5 µM (active)
same,AC50,[16],12.1 µM (active)
same,AC50,[2],50.4 µM (active)
same,AC50,[3],48 µM (active)
same,AC50,[4],43.5 µM (active)
same,outcome,[6],inactive
same,AC50,[13],47.3 µM (active)
same,AC50,[7],45 µM (active)
same,outcome,[14],inactive
same,AC50,[15],76.6 µM (active)
same,outcome,[8],inactive
same,outcome,[9],inactive
same,outcome,[10],inactive
CC(C)(C)C(O)(CCc1ccc(Cl)cc1)Cn1cncn1 (stereo not given),outcome,[1],inactive
same,outcome,[11],inactive
same,outcome,[12],inactive
same,outcome,[16],inactive
same,outcome,[3],inactive
same,outcome,[4],inactive
same,outcome,[6],inactive
same,outcome,[7],inactive
same,outcome,[14],inactive
same,outcome,[8],inactive
same,outcome,[10],inactive
O=C(N[C@H](c1ccccc1)[C@@H]1CN2CCC1CC2)c1c(Cl)ccc(C(F)(F)F)c1Cl,outcome,[1],inactive
same,AC50,[11],1.27 µM (active)
same,outcome,[16],inactive
same,outcome,[3],inactive
same,outcome,[4],inactive
same,outcome,[13],inactive
same,outcome,[14],inactive
